From PubChem BioAssay AID1224817 (Yan Lab, Georgia Cancer Center, Augusta University, 2016)
Screen size: about 2,000 compounds; about 25 (1%) were called active.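 How the source made its calls: active means log2 luciferase ratio at or below -0.5849, meaning signal at two thirds of solvent-only control or lower; inactive means the rest.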 Many of the other results were omitted from the sample, so actives are more common in it than they were.

Assay: inhibitors of EIF4E gene expression, primary screen, cell-based, HT1080, luciferase reporter (AID 1224817);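 further: luciferase reports endogenous eIF4E expression since it is co-expressed from the native EIF4E locus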
Conditions: HT1080 EIF4E-luc2 knock-in reporter, 16 h, at 2.5 µM, hits give low values

Row | SMILES | log2 luciferase activity ratio
1 | CN(C)CCN(c1ccccn1)c1ccccn1 | -0.0299 (inactive)
2 | NCc1ccc(C(=O)O)cc1 | 0.304 (inactive)
3 | Cc1[nH]n(-c2ccc(S(=O)(=O)O)cc2)c(=O)c1N=Nc1ccccc1 | 0.391 (inactive)
4 | CC1=CC(C2/C(=N/O)C=C(C)CC2(C)C)C(O)C(C)(C)C1 (stereo unspecified) | -0.118 (inactive)
5 | Cc1c(-c2nc(N)nc(C3CC3)c2C)nc(N)nc1C1CC1 | -0.199 (inactive)
6 | Nc1nc(Cl)cc(NCCO)n1 | -0.615 (active)
7 | NC(Cc1nn[nH]n1)C(=O)O (stereo unspecified) | -0.174 (inactive)
8 | Cc1ncc(CSC(=N)N)n1Cc1ccccc1 | 0.207 (inactive)
9 | CC1CC(C)CN(S(=O)(=O)c2cc(Cl)c(Oc3ccc([N+](=O)[O-])cc3Cl)c(Cl)c2)C1 (stereo unspecified) | 0.55 (inactive)
10 | CC(C)Cn1cnc2c(Sc3c([N+](=O)[O-])ncn3C)nc(N)nc21 | -0.473 (inactive)
11 | Cc1ccn2c(CCc3nnc4cc(C)ccn34)nnc2c1 | -0.0744 (inactive)
12 | O=C(O)/C=C/C(=O)Nc1cccc2c1-c1ccccc1C2=O | -0.335 (inactive)
13 | NCCNCC(O)CO (stereo unspecified) | 0.073 (inactive)
14 | Oc1c(Cl)cc(C(c2cc(Cl)c(O)c(Cl)c2)C(c2cc(Cl)c(O)c(Cl)c2)c2cc(Cl)c(O)c(Cl)c2)cc1Cl | -0.198 (inactive)
15 | CC1CCCC(CC(=O)O)(CC(=O)O)C1 (stereo unspecified) | 0.274 (inactive)
16 | N=C(CC(=O)Nc1ccccn1)c1ccccc1 | 0.825 (inactive)
17 | CC(=O)Nc1cc(CN2CCCCC2)c(O)c2ncccc12 | -0.0787 (inactive)
18 | Fc1cccc(Cl)c1/C=N\N=C1c2ccccc2-c2ccccc21 | -0.123 (inactive)
19 | NC(=O)N/N=C1/CCC(O)CC1CC(=O)O (stereo unspecified) | -0.0076 (inactive)
20 | CCCCSCc1nc2nc(Cl)c(Cl)nc2[nH]1 | -0.0768 (inactive)
21 | Cc1c2ccccc2c(CSC(=N)N)c2ccccc12 | -2.19 (active)
22 | C=C1C(=O)O[C@H]2[C@H]1[C@H](OC(=O)/C(C)=C\C)CC(=C)[C@@H]1[C@H](O)[C@H]3O[C@@]3(C)[C@@]12O | 0.0107 (inactive)
23 | COc1ccc2nc3cc(Cl)ccc3c(Nc3ccc(O)c(CN4CCN(C)CC4)c3)c2c1 | 0.0343 (inactive)
24 | Nc1ccc(S(=O)(=O)NCCS(=O)(=O)O)cc1 | -0.13 (inactive)

Row | SMILES | log2 luciferase activity ratio
25 | O=C(O)Cc1c(O)ccc2ccccc12 | -0.364 (inactive)
26 | CC(C)=CCNc1ncnc2c1c(C#N)cn2C1OC(CO)C(O)C1O (stereo unspecified) | -0.135 (inactive)
27 | O=C(O)/C(=C/c1ccccc1)c1ccccc1 | -0.172 (inactive)
28 | O=C(O)CC1(C(=O)O)CCCCC1 | -0.621 (active)
29 | Cn1cc(NC(=O)c2cc(NC(=O)c3cc(NC=O)cn3C)cn2C)cc1C(=O)NCCC(=N)N | -0.0884 (inactive)
30 | Oc1ccc2ccccc2c1CN(Cc1c(O)ccc2ccccc12)C1CCCCC1 | -0.018 (inactive)
31 | CCCCCC[C@H]([C@H](C)O)n1cnc2c(N)ncnc21 | -0.0979 (inactive)
32 | COc1cc2oc3cc(=O)cc4oc(-c5ccccc5)cc(c2c2c1CCC(c1ccccc1)O2)c43 (stereo unspecified) | 0.143 (inactive)
33 | Oc1c(C(O)(c2ccccc2)c2ccc3ccccc3c2O)ccc2ccccc12 | 0.313 (inactive)
34 | O=C(O)CNC(=O)C1NC(C(F)(F)F)(C(F)(F)F)OC1(C(F)(F)F)C(F)(F)F (stereo unspecified) | 0.305 (inactive)
35 | O=c1ccc2nc3ccc(O)cc3oc-2c1 | -0.212 (inactive)
36 | O=C(O)/C=C\C(=O)Nc1ccccn1 | 0.0837 (inactive)
37 | O=C(O)c1cc(=O)[nH]c(=S)[nH]1 | 0.238 (inactive)
38 | C/C(=N\NC1=NCCN1)c1cn(C2=NCCN2)nc1C | 0.0578 (inactive)
39 | N#CC[N+]1(Cc2ccccn2)CCCC1 | -0.0477 (inactive)
40 | COc1ccc2c3c(ccc2c1)NC(C(=O)O)CC3 (stereo unspecified) | 1.85 (inactive)
41 | O=C1c2cccc([N+](=O)[O-])c2C(=O)N1c1ncn[nH]1 | -0.0931 (inactive)
42 | Sc1ccc2ccccc2c1CNCc1ccccc1 | 0.379 (inactive)
43 | CC1(C)C(CC(=O)O)CCCC1CC(=O)O (stereo unspecified) | -0.193 (inactive)
44 | O=C(O)c1nnsc1-c1csnn1 | -0.0043 (inactive)
45 | O=[N+]([O-])c1cc(Cl)cc2c1nc(NCCO)c1ccccc12 | 0.0337 (inactive)
46 | CN(C)CCCN=c1c2ccccc2n(C)c2[nH]c(=O)n(C)c(=O)c12 | -0.0932 (inactive)
47 | COc1c2c(cc3c1[C@@H]1Oc4c(ccc(O)c4CC=C(C)C)[C@@H]1CO3)OC(C)(C)C=C2 | -0.0761 (inactive)
48 | NC(N)=N/N=C/c1ccc(O)c(C(=O)O)c1 | 0.267 (inactive)

Row | SMILES | log2 luciferase activity ratio
49 | CSc1nc(C)cc(Nc2ccc(O)c(CN3CCOCC3)c2)n1 | 0.0575 (inactive)
50 | CC(C)Cn1cnc2c(SCc3ccc(Cl)cc3Cl)nc(N)nc21 | 0.484 (inactive)
51 | CC(C)C(Nc1ncnc2nc[nH]c12)C(=O)O (stereo unspecified) | 0.37 (inactive)
52 | CC(C)(CC(=O)Nc1ccccc1)C(=O)O | -0.26 (inactive)
53 | NCCSCCC(=O)O | -0.0504 (inactive)
54 | NNC(=O)C(O)C(O)C(=O)NN (stereo unspecified) | 0.225 (inactive)
55 | CC1CN(CCO)CCN1c1ccccc1 (stereo unspecified) | 0.393 (inactive)
56 | O=S1(=O)C(c2ccccc2)C(N2CCCCC2)C1C1CC2c3ccccc3C1c1ccccc12 (stereo unspecified) | 0.456 (inactive)
57 | NC1(C(=O)NC2(C(=O)O)CCCC2)CCCC1 | 0.0359 (inactive)
58 | N=c1ncn(C/C=C/c2ccccc2)c2nc[nH]c12 | 0.287 (inactive)
59 | NCCN1C(=O)c2ccccc2C1(O)c1ccc(Cl)cc1 (stereo unspecified) | 0.275 (inactive)
60 | OC(c1cc(C23CC4CC(CC(C4)C2)C3)nc2c(Cl)cc(Cl)cc12)C1CCCCN1 (stereo unspecified) | 0.104 (inactive)
61 | Cc1ccccc1C(=N)c1ccccc1Cc1cccc2ccccc12 | 0.0556 (inactive)
62 | O=C1c2ccccc2C(=O)N1CCCSc1ccccc1 | 0.412 (inactive)
63 | Cc1cc(=Nc2ccc3c(c2)c(N)cc(C)[n+]3C)nc(N)n1C | -0.0953 (inactive)
64 | CN(C)Cc1c[nH]c2nc[nH]c(=O)c12 | 0.205 (inactive)
65 | CN(C)c1ccc2nc3c(C(=O)O)cc(=O)c(O)c-3oc2c1 | -2.21 (active)
66 | O=[N+]([O-])c1ccc(C2=Nn3c(nnc3-c3ccc(Cl)cc3)SC2)o1 | 0.0802 (inactive)
67 | CC(C)CCC[C@@H](C)[C@H]1CC[C@H]2[C@@H]3CC[C@H]4C[C@H](N)CC[C@]4(C)[C@H]3CC[C@]12C | 0.0721 (inactive)
68 | Cc1nc(CN2CCCCC2)c(O)c(=O)[nH]1 | -0.0244 (inactive)
69 | CC(CSC(=N)N)C(N)=O (stereo unspecified) | 0.0537 (inactive)
70 | O=C1N[C@@H]([C@H]2CC[C@H](Cl)CN2)C(=O)N[C@H]1[C@H]1CC[C@H](Cl)CN1 | -0.835 (active)
71 | Cc1cc2ccccc2c[n+]1CC(O)C[n+]1cc2ccccc2cc1C | -0.0398 (inactive)
